An excerpt weighted towards active compounds, which were near 19% of everything screened.
HT1080NT lethal: kills 2HG-producing HT-1080-NT fibrosarcoma cells | HT-1080-NT fibrosarcoma viability, CellTiter-Glo ATP luminescence, 48 h | Potency, µM (titrated, usually from 46.1 µM), hits mostly cytotoxic | actives 1.6% (n = 360,000);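 note: NT is the 2HG producing partner of a matched IDH1 knockdown line; nearly all actives have a fitted effect of over 55% in size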
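Compounds were tested in concentration-response format on HT-1080-NT cells for 48 hours at 37 degrees C. Cell viability came from CellTiter-Glo luminescence; curves were classified by r2, response magnitude and activity.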
IL-1B inflam inh: blocks inflammasome-driven IL-1 beta release; actives 4.7% (n = 360,000); activity change, % at 57.5 µM; THP-1 LPS/ATP IL-1B secretion, AlphaLISA, 16 h; active compounds read low; in the data active = activity change below about -50%; inconclusive = mostly about -30% to -49%
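THP-1 cells pretreated 1 hr with compounds (up to 57.5 uM final), then stimulated with LPS (250 ng/mL final) plus ATP (1.25 mM final); secreted IL-1B measured by AlphaLISA after 16 hr, decreased signal indicating inhibition.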
DT40 TDP1 CPT: DT40-hTDP1 cell growth loss with CPT; chicken DT40 Tdp1-/-;hTDP1 cells + 20 nM CPT, ATP luminescence, 48 h; Potency, µM (doses to about 46.2 µM), actives largely listed as inhibitors; actives 12% (n = 420,000); AID 686979; note: nearly all actives have a fitted effect of over 55% in size
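Chicken DT40 Tdp1-/- cells stably complemented with human TDP1 were seeded at 400 cells/well in medium containing 20 nM camptothecin, exposed to pin-transferred compounds, and grown at 37 °C for at least 48 hr. Viability was read as ATP luminescence.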
TDP1 cell noCPT: qHTS for Inhibitors of human tyrosyl-DNA phosphodiesterase 1 (TDP1): qHTS in cells in absence of CPT; DT40 Tdp1-/- hTDP1 cells, no CPT, ATP luminescence, 48 h; Potency, µM (doses to about 46.2 µM), hits mostly inhibitors; actives 15% (n = 420,000); AID 686978, 2013; note: nearly all actives have a fitted effect of over 55% in size
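Chicken DT40 Tdp1-/- cells stably complemented with human TDP1 were seeded at 400 cells/well with DMSO in place of 20 nM camptothecin. After compound pinning, cells grew at least 48 hr at 37 °C; viability read by CellTiter-Glo luminescence.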
HT1080 IDH1KD tx: HT-1080 IDH1 knockdown cell toxicity (counter line). actives 2% (n = 360,000). HT-1080 IDH1 knockdown viability, ATP luminescence, 48 h. Potency, µM (top dose mostly 46.1 µM), most hits filed as cytotoxic. AID 686971
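Assay cells: HT-1080 with IDH1 knockdown, 750 per well, RPMI/5% FBS. Exposure: 48 h at 37 °C following 2 h pre-incubation. Read: CellTiter-Glo luminescence; fitted concentration-response, curve class assigned.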
Numbers stand for hits; - = inactive; ? = inconclusive; . = no result shown; [ ] = remark or other dose. Unless noted, calls come from the whole dose curve; as a rule, active = well fitted curve in the direction sought with a large enough effect; inconclusive = small, poorly fitted or top-dose-only effect, or another doubt; inactive = no such curve, though single readings can be large; an effect the other way counts as inactive or inconclusive.

SMILES | HT1080NT lethal | IL-1B inflam inh | DT40 TDP1 CPT | TDP1 cell noCPT | HT1080 IDH1KD tx
Cc1cc(C)cc(NC(=O)c2cccc(N3CCCS3(=O)=O)c2)c1 | . | . | 15µM | ? | .
CCOc1ccccc1NC(=O)NNC(=O)COc1cccc(C)c1C | - | - | - | ? | -
CCOC(=O)C1CCN(C(=O)CCc2ccc(S(=O)(=O)NCC(C)C)cc2)CC1 | - | - | - | - | -
Cc1nc2ccc(C(=O)N3CCc4c(cnc(C)c4CNC(=O)/C=C/c4cccs4)C3)cc2nc1C | . | . | -[9.04 µM] | - | .
CCOC(=O)c1c(C)[nH]c(C)c1S(=O)(=O)N(C)Cc1ccco1 | - | - | - | - | -
COc1ccccc1-c1cc(NC=O)c2ncc(-c3ccc(F)cc3)n2c1 | ? | - | 13µM | 18µM | 18µM
Cc1cccc(OCC2Cn3c(nc4c3c(=O)[nH]c(=O)n4C)O2)c1 (stereo not drawn) | - | - | ? | 10.3µM | -
CSCC[C@H](NC(=O)N1C[C@H]2C[C@@H](C1)c1cccc(=O)n1C2)C(=O)Nc1ccc(NC(C)=O)cc1 | - | - | - | - | -
COc1cc(/C=C/C(=O)NC(C)C2CC3CCC2C3)cc(OC)c1OC (stereo not drawn) | - | - | ? | - | -
CCOc1ccccc1-c1ccc2nccn2c1 | - | - | ? | ? | -
O=C(Nc1nc(-c2ccc(Cl)cc2)cs1)C1=COCCO1 | - | -84 | 23µM | 23µM | -
Cn1cc(C(=O)N/N=C/C(Br)=C\c2ccccc2)ccc1=O | - | -98 | 2.3µM | 2.9µM | -
CC(C)CN(C(=O)CC1OC(=O)c2ccccc21)c1c(N)n(Cc2ccccc2)c(=O)[nH]c1=O (stereo not drawn) | - | - | - | - | -
CC(CC(=O)c1ccc(F)cc1)N1CCN(c2ccccc2)CC1 (stereo not drawn) | - | - | 18.4µM | ? | -
O=C(Nc1ccc(C(=O)N2CCOCC2)cc1)C1CCCC1 | - | - | - | - | -
COc1cc(NC(=O)Cn2ccn(Cc3ccccc3OC)c(=O)c2=O)cc(OC)c1 | . | . | - | - | .
CCOc1ccc(C(=O)c2cnc3ccc(Cl)cc3c2S(=O)(=O)c2ccc(C)cc2)cc1 | . | . | 5.8µM | 5.2µM | .
COc1ccc(NC(=O)CSc2nnc3scc(-c4ccc(Cl)cc4)n23)cc1 | . | . | - | - | .
COc1ccccc1C(=O)NS(=O)(=O)c1ccc(C)cc1 | - | - | - | - | -
CC(C)(C)S(=O)N1Cc2cc(=O)n(Cc3ccccc3)cc2[C@H]1CCO (stereo partly drawn) | - | - | - | - | -
O=C(OCC(=O)N1CCN(C(=O)c2ccco2)CC1)c1cc(-c2ccc(F)cc2)nc2ccccc12 | - | -51 | - | - | -
CCOc1cc(CNCC(C)C)c(Cl)cc1OCC(=O)Nc1ccccc1 | - | - | ? | ? | -
O=C(NC1CCCCNC1=O)c1ccco1 (stereo not drawn) | - | - | - | - | -
Cc1ccc(C)c(S(=O)(=O)Nc2ccc3[nH]c(=O)[nH]c3c2)c1 | - | - | ? | ? | -
CCCCN(C(=O)Cc1ccc(S(=O)(=O)N2CCOCC2)s1)c1ccccc1 | - | - | ? | 20.6µM | -
SMILES | HT1080NT lethal | IL-1B inflam inh | DT40 TDP1 CPT | TDP1 cell noCPT | HT1080 IDH1KD tx
COC(=O)c1cc(S(=O)(=O)NCc2cccc(Br)c2)c[nH]1 | - | - | - | - | -
CCOC(=O)c1sc(NC(=O)c2ccc3nc[nH]c3c2)nc1C | - | - | ? | 8.2µM | ?
Cc1cc(-c2ccccc2)nc(N/N=C/c2ccccc2F)n1 | - | - | ? | ? | -
CCOC(=O)C(=O)N(C)c1c(CC)nc2c(OCc3ccccc3)cccn12 | - | - | - | - | -
Cc1ccc2c(c1)C(=O)C(=O)N2Cc1ccccc1 | - | - | 1.2µM | 1µM | -
O=C(C1CCN(Cc2ccc(F)cc2)CC1)N(CCc1ccccc1)Cc1ccccc1 | - | -89 | 23µM | 16µM | -
Cc1cccc(C)c1OCC(=O)NNC(=O)CNC(=O)c1ccc(OC(F)F)cc1 | - | - | - | ? | -
O=C(CSc1nnc(CNC(=O)c2ccc(F)cc2)o1)NCc1ccc2c(c1)OCO2 | - | - | - | - | -
COc1cc(C(=O)NCC(=O)N/N=C(\C)Cc2ccccc2)cc(OC)c1OC | - | - | - | - | -
CCCS(=O)(=O)N1CCCC(C(=O)NCCc2ccccc2)C1 (stereo not drawn) | - | - | - | - | -
Cc1c(Cl)cccc1NC(=S)NC1CCN(Cc2ccccc2)CC1 | - | -73 | ? | ? | -
COc1ccc(/C=C/C(=O)NC(=S)NNC(=O)c2cccnc2)cc1 | - | - | ? | ? | -
CCCCCCCN(C(=O)CCl)c1cccc(C)c1 | - | -105.2 | ? | 23.1µM | ?
CCOC(=O)c1c(C)n(C)c2ccc(OCC(O)Cn3c(C)nc4ccccc43)cc12 (stereo not drawn) | - | -54 | ? | 18µM | ?
O=C(c1cccc([N+](=O)[O-])c1)N1CCN(c2ccc(Cl)cc2)CC1 | - | - | 21µM | 15µM | -
N#Cc1ccc(/C=N/NC(=O)c2cc(-c3cccs3)nc3ccccc23)cc1 | ? | - | 9.2µM | 21µM | 10µM
COC(=O)C1=C(C)N(C2CCCCC2)C(=O)/C1=C\c1cccs1 | - | - | ? | ? | -
Cc1ccc(C)c(CNC(=O)c2sc3ncnc(N(C)C4CCCCC4)c3c2C)c1 | . | . | 23.1µM | ? | .
CC(C)(C)C1CCc2c(sc3nc(-c4cc5cc(Br)ccc5oc4=O)[nH]c(=O)c23)C1 (stereo not drawn) | . | . | - | - | .
OC(c1ccc(F)cc1)c1nc(-c2cncnc2)cs1 (stereo not drawn) | - | -86.0 | ? | - | -
Cc1ccc(C)c(NC(=O)C(Cc2ccccc2)n2cccc2)c1 (stereo not drawn) | . | . | ? | 16µM | .
CC(C)/C=C(/C(=O)c1ccc(Cl)cc1Cl)n1cncn1 | - | -71 | ? | 21µM | -
CCCCOc1ccc(C(=O)NCCN2CCC(n3c(=O)[nH]c4ccccc43)CC2)cc1 | ? | - | ? | ? | 16.4µM
CN(Cc1cccs1)S(=O)(=O)c1ccc(Cl)cc1F | - | - | - | - | -
O=C(c1ccc2c(Cl)c3c(nc2c1)CCCC3)N1CCN(c2ccc(F)cc2)CC1 | - | - | 21µM | 18µM | -
SMILES | HT1080NT lethal | IL-1B inflam inh | DT40 TDP1 CPT | TDP1 cell noCPT | HT1080 IDH1KD tx
CN(C)c1ncc2ncc(=O)n(CCc3ccccc3)c2n1 | . | . | 20.6µM | 25.9µM | .
COc1ccc(Br)cc1CNC(=O)CCCn1c(=O)c2cccn2c2ccccc21 | . | . | ? | 23µM | .
CNS(=O)(=O)c1cn(CC(=O)Nc2ccc(C)cc2C)cc1S(=O)(=O)NC | . | . | - | - | .
COc1ccc(-n2ncc(C(=O)NC3CC3)c2C2CCN(C(=O)OC(C)(C)C)CC2)cc1 | - | - | - | - | -
COc1ccc(-n2c(=O)c(CCc3ccccc3)nc3cnc(N(C)C)nc32)cc1 | . | . | - | - | .
O=S(=O)(c1ccc2c(c1)OCCO2)N1CCC(n2nnc3cc(C(F)(F)F)ccc32)CC1 | - | - | ? | 16µM | -

High-throughput results (PubChem BioAssay)
